Assay results taken from PubChem BioAssay (EPA / NIEHS).
Values joined by “and” are separate entries in the source; they are usually repeats but may differ in a detail not shown here. Equal values may be shown once. Records with an inconclusive call do not appear. Where a structure was tested more than once in an assay, its records may differ in their call. Active and inactive are the calls of the source. Rule for the calls, unless noted: active = hit-call score of the fitted dose curve at least 0.9, where 1 is the maximum; inactive = score below 0.9.

Columns and labels:
[1] = target: human RAR-related Orphan Receptor gamma (RORg), RORC (gene 6097) (UniProt P51449); experiment: ATG_RORg_TRANS: Attagene TRANS-FACTORIAL HepG2 Assay for human RAR-related Orphan Receptor gamma (RORg) (AID 2283011; active = hit-call score of the fitted dose curve at least 0.9, where 1 is the maximum)
human RAR-related Orphan Receptor gamma (RORg), RORC (gene 6097), sequence (P51449 whole entry, looked up, the tested form may be a part): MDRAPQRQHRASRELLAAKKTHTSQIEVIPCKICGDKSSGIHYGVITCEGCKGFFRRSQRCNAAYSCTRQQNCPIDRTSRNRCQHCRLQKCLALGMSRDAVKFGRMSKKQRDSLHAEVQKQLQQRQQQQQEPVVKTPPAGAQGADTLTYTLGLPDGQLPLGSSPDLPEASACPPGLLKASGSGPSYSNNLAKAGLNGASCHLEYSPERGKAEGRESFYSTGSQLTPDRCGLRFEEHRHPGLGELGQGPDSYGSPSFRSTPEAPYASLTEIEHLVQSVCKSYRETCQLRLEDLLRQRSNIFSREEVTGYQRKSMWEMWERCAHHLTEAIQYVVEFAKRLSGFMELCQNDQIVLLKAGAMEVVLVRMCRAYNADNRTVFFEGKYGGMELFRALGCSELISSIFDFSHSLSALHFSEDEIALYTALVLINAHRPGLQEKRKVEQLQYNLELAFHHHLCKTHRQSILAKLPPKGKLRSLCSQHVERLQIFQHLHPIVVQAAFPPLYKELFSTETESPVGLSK
Method in brief: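 Transient MRTU transfection of HepG2 (TRANS format, exogenous NR-Gal4 chimera). 24 h dosing. Total RNA → oligo(dT) RT → PCR → 6-FAM labelling → HpaI cut → CE. Gain vs DMSO.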

[2] = target: Retinoic acid receptor RXR-alpha (Homo sapiens) (UniProt P19793); experiment: ATG_RXRa_TRANS: Attagene TRANS-FACTORIAL HepG2 Assay for human Retinoid X Receptor alpha (RXRa) (AID 2283012; active = hit-call score of the fitted dose curve at least 0.9, where 1 is the maximum)
Retinoic acid receptor RXR-alpha (Homo sapiens), sequence (P19793 whole entry, looked up, the tested form may be a part): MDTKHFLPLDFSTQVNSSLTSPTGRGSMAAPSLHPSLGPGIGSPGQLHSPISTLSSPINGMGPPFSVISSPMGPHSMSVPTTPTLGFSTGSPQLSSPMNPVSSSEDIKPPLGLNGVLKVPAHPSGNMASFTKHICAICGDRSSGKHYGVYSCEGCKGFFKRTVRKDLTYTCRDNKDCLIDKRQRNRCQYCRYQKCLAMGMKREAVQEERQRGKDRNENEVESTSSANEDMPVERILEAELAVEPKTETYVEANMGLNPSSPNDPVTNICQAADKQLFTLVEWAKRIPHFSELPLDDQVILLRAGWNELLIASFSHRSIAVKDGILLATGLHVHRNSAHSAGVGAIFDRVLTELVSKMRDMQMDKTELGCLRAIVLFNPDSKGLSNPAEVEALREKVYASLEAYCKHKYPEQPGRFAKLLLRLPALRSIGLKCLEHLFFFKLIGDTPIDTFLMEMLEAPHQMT
Method in brief: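 Chimeric NR-GAL4 trans-activation in HepG2, 24 h treatment; reporter transcripts quantified by fluorescence on capillary electrophoresis, analysed for upward change from DMSO.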

[3] = target: human Thyroid Receptor alpha (THRa1), THRA (gene 7067) (UniProt P10827); experiment: ATG_THRa1_TRANS: Attagene TRANS-FACTORIAL HepG2 Assay for human Thyroid Receptor alpha (THRa1) (AID 2283014; active = hit-call score of the fitted dose curve at least 0.9, where 1 is the maximum)
human Thyroid Receptor alpha (THRa1), THRA (gene 7067), sequence (P10827 whole entry, looked up, the tested form may be a part): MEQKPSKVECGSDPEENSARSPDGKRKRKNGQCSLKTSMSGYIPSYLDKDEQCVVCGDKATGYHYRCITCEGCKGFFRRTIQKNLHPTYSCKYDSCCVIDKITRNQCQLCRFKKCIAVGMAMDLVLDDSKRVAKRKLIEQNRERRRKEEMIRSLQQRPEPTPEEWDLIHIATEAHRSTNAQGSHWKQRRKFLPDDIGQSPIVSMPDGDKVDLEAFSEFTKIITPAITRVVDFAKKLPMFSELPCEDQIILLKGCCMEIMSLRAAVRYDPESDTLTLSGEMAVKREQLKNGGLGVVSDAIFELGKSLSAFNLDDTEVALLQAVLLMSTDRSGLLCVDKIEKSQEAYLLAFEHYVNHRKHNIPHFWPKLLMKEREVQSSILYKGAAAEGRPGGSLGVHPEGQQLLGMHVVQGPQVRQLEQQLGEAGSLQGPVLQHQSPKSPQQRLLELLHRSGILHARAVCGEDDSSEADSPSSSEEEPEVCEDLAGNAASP
Method in brief: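 Transient HepG2 transfection, NR-Gal4 chimera driving GAL4-UAS reporters; 24 h compound exposure; total RNA, oligo(dT) RT, PCR, fluorescent primer extension, capillary electrophoresis. Upward direction vs DMSO control.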

[4] = target: human Retinoid X Receptor beta (RXRb), RXRB (gene 6257) (UniProt P28702); experiment: ATG_RXRb_TRANS: Attagene TRANS-FACTORIAL HepG2 Assay for human Retinoid X Receptor beta (RXRb) (AID 2283013; active = hit-call score of the fitted dose curve at least 0.9, where 1 is the maximum)
human Retinoid X Receptor beta (RXRb), RXRB (gene 6257), sequence (P28702 whole entry, looked up, the tested form may be a part): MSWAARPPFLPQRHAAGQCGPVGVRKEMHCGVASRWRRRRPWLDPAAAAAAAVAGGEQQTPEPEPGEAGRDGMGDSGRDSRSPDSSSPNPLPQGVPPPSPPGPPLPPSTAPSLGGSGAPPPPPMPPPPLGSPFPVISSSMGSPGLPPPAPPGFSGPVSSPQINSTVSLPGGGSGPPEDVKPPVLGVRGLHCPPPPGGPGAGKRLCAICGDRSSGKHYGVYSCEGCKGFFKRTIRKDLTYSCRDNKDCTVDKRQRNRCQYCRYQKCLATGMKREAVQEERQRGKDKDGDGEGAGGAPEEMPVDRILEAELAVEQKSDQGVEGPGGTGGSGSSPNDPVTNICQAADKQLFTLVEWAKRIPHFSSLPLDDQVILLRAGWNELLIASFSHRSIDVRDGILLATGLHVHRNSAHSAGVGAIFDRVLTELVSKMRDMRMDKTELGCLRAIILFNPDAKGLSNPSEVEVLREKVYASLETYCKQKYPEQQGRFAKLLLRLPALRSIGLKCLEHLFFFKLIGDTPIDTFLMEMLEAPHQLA
Method in brief: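 After a 24 h incubation with test chemical, transfected HepG2 cells carrying NR-Gal4 fusions and GAL4-UAS reporter transcription units yield RNA whose reporter cDNA is FAM-labelled, HpaI-cut and sized by capillary electrophoresis; increases over DMSO are scored.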

[5] = read-out: E-selectin (Homo sapiens) (UniProt P16581); experiment: BSK_3C_Eselectin: BioMAP Diversity Plus: 3C Assay for Eselectin Biomarker Activity (AID 2283015); settings: primary human endothelial cells (HUVEC); actives raise or lower the signal
Method in brief: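 HUVEC, 3C stimulation; compound exposure 24 h; E-selectin by ELISA; gain- or loss-of-signal fitted bidirectionally vs DMSO baseline.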

[6] = read-out: Interleukin-1 alpha (IL1a), IL1A (gene 3552); experiment: BSK_BE3C_IL1a: BioMAP Diversity Plus: BE3C Assay for Interleukin-1 alpha (IL1a) Biomarker Activity (AID 2283016); settings: primary human bronchial epithelial cells; actives raise or lower the signal
Method in brief: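 Measured in human lung primary bronchial epithelial cells: IL-1a by ELISA at 24 h after dosing, with bidirectional fitting against DMSO.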

[7] = read-out: Monocyte Chemoattractant Protein-1 (MCP1), CCL2 (gene 6347); experiment: BSK_3C_MCP1: BioMAP Diversity Plus: 3C Assay for Monocyte Chemoattractant Protein-1 (MCP1) Biomarker Activity (AID 2283017); settings: primary human endothelial cells (HUVEC); actives raise or lower the signal
Method in brief: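 HUVEC, 3C system; 24 h chemical exposure; MCP-1 by ELISA; bidirectional curve fit vs DMSO baseline.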

[8] = read-out: Monocyte Chemoattractant Protein-1 (MCP1), CCL2 (gene 6347); experiment: BSK_4H_MCP1: BioMAP Diversity Plus: 4H Assay for Monocyte Chemoattractant Protein-1 (MCP1) Biomarker Activity (AID 2283018); settings: primary human endothelial cells (HUVEC); actives raise or lower the signal
Method in brief: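 Primary human umbilical vein endothelium is exposed to chemical for 24 h before MCP-1 is assayed by ELISA. Concentration-response fitted bidirectionally relative to DMSO.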

[9] = read-out: Human Leukocyte Antigen - DR isotype (HLADR), HLA-DRA (gene 3122); experiment: BSK_3C_HLADR: BioMAP Diversity Plus: 3C Assay for Human Leukocyte Antigen - DR isotype (HLADR) Biomarker Activity (AID 2283019); settings: primary human endothelial cells (HUVEC); actives raise or lower the signal
Method in brief: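 HUVEC, 3C stimulation, 24 h post-dose; HLA-DR by ELISA; bidirectional curve fit vs DMSO baseline; gain or loss of signal scored.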

Measured: AC50

E-selectin (Homo sapiens), sequence (P16581 whole entry, looked up): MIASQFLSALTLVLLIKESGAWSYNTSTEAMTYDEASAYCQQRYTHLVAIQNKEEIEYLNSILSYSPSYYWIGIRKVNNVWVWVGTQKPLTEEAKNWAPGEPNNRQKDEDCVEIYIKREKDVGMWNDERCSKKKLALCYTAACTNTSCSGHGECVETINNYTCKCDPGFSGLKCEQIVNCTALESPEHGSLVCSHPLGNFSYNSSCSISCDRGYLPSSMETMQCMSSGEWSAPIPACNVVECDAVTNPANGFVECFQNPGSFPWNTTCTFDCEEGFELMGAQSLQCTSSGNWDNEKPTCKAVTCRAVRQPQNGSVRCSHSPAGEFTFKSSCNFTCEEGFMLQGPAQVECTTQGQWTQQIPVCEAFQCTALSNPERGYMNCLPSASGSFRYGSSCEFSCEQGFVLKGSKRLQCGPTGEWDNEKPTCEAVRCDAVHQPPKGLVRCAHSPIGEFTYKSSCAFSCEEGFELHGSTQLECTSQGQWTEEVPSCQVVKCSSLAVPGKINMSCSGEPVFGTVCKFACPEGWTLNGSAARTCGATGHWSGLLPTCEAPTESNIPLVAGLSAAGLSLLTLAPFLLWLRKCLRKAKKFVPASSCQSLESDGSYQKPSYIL

N#CCCOCCC#N
inactive: [1] | [2] | [3]

CCCCOC(=O)C(C)O (stereo not given)
inactive: [2] | [4] | [3]

O=C(O)C(F)(F)C(F)(F)C(F)(F)OC(F)(F)F
not listed: [3] | [4]
inactive: all other assays above

C=CC(=O)OCCC(F)(F)C(F)(F)C(F)(F)C(F)(F)F
active: [5] 33.7 µM and 30 µM
not listed: [3]
inactive: all other assays above

CCCCCCCCCCCCC[N+](C)(C)Cc1ccccc1
inactive: [2] | [4] | [3]

O=C1c2c(O)ccc(Nc3ccc(CCO)cc3)c2C(=O)c2c([N+](=O)[O-])ccc(O)c21
active: [3] 30 µM | [5] 4.35 µM | [8] 30.4 µM | [9] 10.6 µM
not listed: [4]
inactive: all other assays above

O=C(Cl)c1ccc(Cl)cc1Cl
inactive: [1] | [3]

CC(C)Nc1ccc(NC(C)C)c2c1C(=O)c1ccccc1C2=O
inactive: [2] | [4] | [3]

CN(C)C(C)(C)CO
inactive: [1] | [2] | [3]

CCn1c2ccccc2c2ccccc21
inactive: [2] | [3]
active: [4] 13.3 µM

CCCCCCCCCCCC(=O)Cl
active: [4] 38.5 µM
inactive: [2]

Cc1cnccn1
not listed: [4]
inactive: all other assays above

C[Si](Cl)(Cl)CCC(F)(F)C(F)(F)C(F)(F)C(F)(F)C(F)(F)C(F)(F)F
not listed: [3] | [4]
inactive: all other assays above

Nc1cc([N+](=O)[O-])cc(Cl)c1O
not listed: [3] | [4]
inactive: all other assays above

CCCCCCCCCc1ccc(OCCO)cc1
inactive: [2] | [4] | [3]

CC(C)(C)c1cc(Cc2cc(C(C)(C)C)c(O)c(C(C)(C)C)c2)cc(C(C)(C)C)c1O
active: [4] 15.7 µM
inactive: [2] | [3]

CCCCCCCCCCCCCC[P+](CCCC)(CCCC)CCCC
inactive: [2] | [4]

C=C(C)C(=O)OCC(F)(F)C(F)(F)C(F)(F)C(F)F
not listed: [3]
inactive: all other assays above

O=C(Cl)C(F)(F)C(F)(F)C(F)(F)C(F)(F)C(F)(F)C(F)(F)F
not listed: [1] | [3]
inactive: all other assays above

CCN(CCO)S(=O)(=O)C(F)(F)C(F)(F)C(F)(F)C(F)(F)C(F)(F)C(F)(F)C(F)(F)C(F)(F)F
inactive: [2] | [3] | [5] | [8]
active: [6] 45.7 µM and 19.5 µM | [7] 23.1 µM and 9.73 µM | [9] 42.6 µM and 20.2 µM

Brc1nc2ccccc2s1
not listed: [1] | [3] | [4]
inactive: all other assays above

CCCCCCCC/C=C\CCCCCCCC(=O)OCC(O)CO (stereo not given)
inactive: [3]

CCN=C1C=CC(=C(c2ccc(N(CC)CC)cc2)c2ccc(N(CC)CC)cc2)c2ccccc21
active: [5] 3.62 µM and 2.78 µM | [6] 1.99 µM and 1.72 µM | [7] 2.22 µM and 2.19 µM | [8] 1.03 µM and 1.16 µM | [9] 1.95 µM and 1.7 µM
inactive: [2]

OCC1CCCO1 (stereo not given)
inactive: [4]

OCC(F)(F)C(F)(F)C(F)(F)C(F)(F)C(F)(F)C(F)(F)C(F)(F)C(F)(F)CO
inactive: [5] | [6] | [7] | [8] | [9]
active: [6] 30 µM | [9] 30 µM

O=S(=O)(O)CCC(F)(F)C(F)(F)C(F)(F)C(F)(F)F
not listed: [1] | [2] | [4]
inactive: all other assays above

CCN(CC)c1ccc(N=Nc2ccccc2)cc1
active: [6] 20 µM | [7] 30.6 µM | [8] 13.2 µM | [9] 11.5 µM
not listed: [1]
inactive: all other assays above

CN(C(=O)C(F)(F)C(F)(F)C(F)(F)F)[Si](C)(C)C
not listed: [1] | [4]
inactive: all other assays above

CC(C)=CCCC(C)O (stereo not given)
inactive: [4]

CCOC(=O)CCC(C)=O
inactive: [4]

CCOC(=O)CC(=O)C(F)(F)C(F)(F)F
not listed: [1] | [3] | [4]
inactive: all other assays above

NC(O)(C(F)(F)F)C(F)(F)F
not listed: [1] | [2] | [4]
inactive: all other assays above

OCCCC(F)(F)C(F)(F)C(F)(F)C(F)(F)C(F)(F)C(F)(F)C(F)(F)C(F)(F)F
inactive: [3]
active: [2] 23.8 µM | [4] 2.86 µM | [5] 27.4 µM and 50.6 µM | [6] 46.9 µM and 39.5 µM | [7] 20.8 µM and 31.7 µM | [8] 45.5 µM and 46.7 µM | [9] 19.4 µM and 43.2 µM

FC(F)(F)C(F)(F)C(F)(F)C(F)(F)C(F)(F)C(F)(F)C(F)(F)CCI
not listed: [1] | [4]
inactive: all other assays above

OCCCCC(F)(F)C(F)(F)C(F)(F)C(F)(F)F
not listed: [1] | [3] | [4]
inactive: all other assays above

CCOC(C=C(C)CCC=C(C)C)OCC
active: [5] 32.8 µM | [6] 3.97 µM | [7] 32.1 µM | [8] 30.4 µM | [9] 35.4 µM
inactive: [2] | [4]

Oc1ccc(C2(c3ccc(O)c(C4CCCCC4)c3)CCCCC2)cc1C1CCCCC1
inactive: [3]

c1ccc(C[P+](c2ccccc2)(c2ccccc2)c2ccccc2)cc1
inactive: [2]
active: [3] 18.6 µM

CCOCOCC
inactive: [2] | [3]

O=C=NCc1cccc(CN=C=O)c1
not listed: [1]
inactive: all other assays above

CC(C)CC=C(C=O)c1ccccc1
inactive: [4]

OC(O)C(F)(F)C(F)(F)F
not listed: [1] | [3] | [4]
inactive: all other assays above

OCC(F)(F)C(F)(F)C(F)(F)CO
not listed: [1] | [3] | [4]
inactive: all other assays above

OCC(O)CC(F)(F)C(F)(F)C(F)(F)C(F)(F)F (stereo not given)
not listed: [1] | [3] | [4]
inactive: all other assays above

CCC(Cc1c(I)cc(I)c(N)c1I)C(=O)O (stereo not given)
inactive: [3]

Cc1ccc(S(=O)(=O)C(I)I)cc1
active: [5] 3.08 µM | [6] 5.63 µM | [7] 2.58 µM | [8] 1.43 µM | [9] 1.15 µM
inactive: [2] | [4] | [3]

O=C(O)C(F)(F)OC(F)(F)C(F)(F)OC(F)(F)C(F)(F)OC(F)(F)F
active: [4] 13.2 µM
not listed: [1]
inactive: all other assays above

NCC(F)(F)C(F)(F)C(F)(F)C(F)(F)C(F)(F)C(F)(F)C(F)(F)C(F)(F)F
active: [7] 0.57 µM
inactive: [2] | [4] | [3] | [5] | [6] | [7] | [8] | [9]

OCCCCl
inactive: [2] | [4] | [3]

O=C(F)C1(F)C(F)(F)C(F)(F)C(F)(F)C(F)(F)C1(F)F
inactive: [5] | [6] | [7] | [8] | [9]

CC1=CC2C3C=CC(C3)C2C1C (stereo not given)
not listed: [1] | [3] | [4]
inactive: all other assays above

CC(C)(C)c1cc(CCC(=O)NCCCCCCNC(=O)CCc2cc(C(C)(C)C)c(O)c(C(C)(C)C)c2)cc(C(C)(C)C)c1O
not listed: [1] | [3] | [4]
inactive: all other assays above

OCC(F)(F)C(F)(F)C(F)(F)C(F)(F)C(F)(F)C(F)(F)CO
not listed: [1] | [3] | [4]
inactive: all other assays above

O=C(c1ccccc1)c1ccc(Cl)cc1
active: [4] 68.7 µM
inactive: [2] | [3]

FC(F)(F)C(F)(F)C(F)(F)C(F)(F)C(F)(F)C(F)(F)CC[Si](Cl)(Cl)Cl
not listed: [1] | [3]
inactive: all other assays above
